Source: PubChem BioAssay (NCI)
This is part of a sample that, as a whole, favours compounds with a hit. Of some 83,000 tested, about 20% had one in any assay.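 48-hour exposure, single concentration, 96-well plates; percent growth endpoint where 0 means no net growth. Active: below 10.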 Activity calls are given as the source filed them.

tested on: OVCAR-8 ovarian; assay: NCI-60 one-dose screen, 48 h (100 = growth as untreated, 0 = no growth, -100 = all killed); settings: 10 µM unless noted

| Compound | growth |
| --- | --- |
| O=S(=O)(NCCCNc1cc(-c2cn(-c3ccccc3)nc2-c2cccc(O)c2)ccn1)c1ccc(Cl)cc1 | 20.4% (inactive) |
| COc1ccc(-c2nc3sccn3c2-c2ccnc(NCCCNS(=O)(=O)c3ccc(C)cc3)n2)cc1 | 25% (inactive) |
| O=C1c2ccccc2C(=O)c2c1oc1oc3c(c(=O)c21)c(=O)n(-c1ccccc1)c1ccccc31 | 48.2% (inactive) |
| C#CCC1(c2ccc(F)c(F)c2)NS(=O)(=O)c2ccccc21 (centres undefined) | 93.9% (inactive) |
| Cc1nc(Nc2cccnc2)sc1C(=O)/C=C/c1ccc(F)cc1 | 21.8% (inactive) |
| CCC#CC[C@H]1C/C=C2/C(=O)C=C[C@@H]2C/C=C\CCCC(=O)O1 | 13.6% (inactive) |
| CNC(=O)Cc1nc(-c2cccc(NS(=O)(=O)c3c(F)cccc3F)c2F)c(-c2ccnc(Nc3ccccc3)n2)s1 | 57.8% (inactive) |
| CC(=O)Nc1ccc2c(c1)/C(=C\C=C/c1ccc([N+](C)(C)C)cc1)c1ccccc1-2 | 57.4% (inactive) |
| COc1cc(OC)cc(-c2n[nH]nc2-c2ccc3c(c2)OCO3)c1 | 28.6% (inactive) |
| O=C1CCC/C=C\C[C@H]2C=CC(=O)/C2=C/C[C@H](C/C=C\CC(F)(F)F)O1 | 10.4% (inactive) |
| O=C(Nc1cccc(Cl)c1)c1cc([N+](=O)[O-])ccc1O | 69.3% (inactive) |
| O=C1N=C(c2c(-c3[nH]c(=O)c4ccc(Br)cc4c3O)c(O)c3ccccc3c2O)C(=O)c2cc(Br)ccc21 | -23.5% (active) |
| COc1cc(-n2nc(C(=O)Nc3ccc(C(=O)O)cc3)nc2-c2ccccc2)cc(OC)c1OC | 86.3% (inactive) |
| COc1ccc(OC)c(-c2ccc(-c3ccccc3N)c3[nH]c4ccccc4c23)c1 | 83.8% (inactive) |
| COc1ccc(S(=O)(=O)Nc2cc(/C=C\c3cc(OC)c(OC)c(OC)c3)cc(OC)c2OC)cc1OC | 41% (inactive) |
| Cc1cc(NC(=O)COC(=O)c2sc3cc(F)ccc3c2Cl)no1 | 112% (inactive) |
| Nc1c(C(=O)Nc2cccc(C(F)(F)F)c2)sc2nc3c(cc12)C(O)CCC3 (centres undefined) | 46.2% (inactive) |
| CC(=O)C1CCC(C)=CC1=O (centres undefined) | 100% (inactive) |
| COc1ccc(-c2nc3sccn3c2-c2ccnc(NCCCNS(=O)(=O)c3ccc(F)cc3)n2)cc1 | 6.98% (active) |
| COc1cc(-c2csc(NC(=O)Nc3ccc(Cl)cc3Cl)n2)cc(OC)c1OC | 45.4% (inactive) |

| Compound | growth |
| --- | --- |
| CCSc1nnc(Nc2ccc(C(C)C)cc2)s1 | 109% (inactive) |
| CCOC(=O)CC/C(C)=N\Nc1ccc([N+](=O)[O-])cc1 | 56.9% (inactive) |
| Cc1ccc2c(c1)C(=O)C(c1c(-c3[nH]c(=O)c4ccc(C)cc4c3O)c(O)c3ccccc3c1O)=NC2=O | 14.4% (inactive) |
| CN(C)CCCNC(=O)C(c1ccccc1)c1ccccc1 | 102% (inactive) |
| COc1ccc(-c2nnc(COc3ccc(NC(=O)Nc4ccc(Cl)c(C(F)(F)F)c4)cc3F)o2)cc1 | 14.5% (inactive) |
| O=c1oc2cc(OS(=O)(=O)c3ccc(F)cc3)ccc2c2c1CCCCC2 | 77.6% (inactive) |
| Nc1nc(-c2ccccc2)cs1 | 100% (inactive) |
| COc1ccc(C(=O)/C=C/c2cccc([N+](=O)[O-])c2)c(OC)c1 | 18.2% (inactive) |
| C=CCOc1cccc(/C=C/C(=O)c2sc(Nc3cccnc3)nc2C)c1 | 52.6% (inactive) |
| Cc1cc(Nc2nc(C(=O)Nc3ccccc3)nc3ccccc23)n[nH]1 | 75.6% (inactive) |
| CC1CCN(C(=O)CSc2nc3sc4c(c3c(=O)[nH]2)CCCC4)CC1 | 102% (inactive) |
| COc1ccc(-c2nc(-c3nc4ccc(F)cc4[nH]3)cc3c2[nH]c2ccccc23)cc1 | 13.6% (inactive) |
| CC/C=C\C[C@H](O)C/C=C1/C(=O)C(Cl)=C[C@@H]1C/C=C\CCCC(=O)O | 10.9% (inactive) |
| O=c1[nH]c2ccccc2cc1-c1nnc(Cc2ccccc2)o1 | 57.8% (inactive) |
| COc1ccc(C2CC(c3cccs3)=NN2c2ccc(S(=O)(=O)NC(=O)Nc3ccc(C)cc3)cc2)cc1 (centres undefined) | 99.8% (inactive) |
| CCSc1nnc(NC(=O)COc2ccc(Cl)cc2C)s1 | 100% (inactive) |
| COc1ccc(Cn2c(SC)nc(=O)n(Cc3ccc(Cl)cc3)c2=O)cc1 | 96% (inactive) |
| O=C(Nc1ccc(Br)c(Cl)c1)c1cc(F)ccc1O | 6.78% (active) |
| O=C(CCl)NCCNc1nccc(Nc2ccc(S(=O)(=O)Nc3ccccn3)cc2)n1 | 32.7% (inactive) |
